Test [1] in a line: binders of probe aFSTL3 on microarray, primary screen, stem cell growth factor project, biochemical, small-molecule microarray, fluorescence 635/667 (AID 1064).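 Also: measures binding of the biotinylated anti-FSTL3 antibody to printed compounds.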 The following applies: higher = more signal.
A short description of test [2]: binders from COS7 lysate, DM2A8 probe, primary screen, torsin A project, cell lysate, small-molecule microarray, fluorescence 635/667 (AID 1065). The following applies: higher = more signal, COS7 lysate expressing mutant human TOR1A.
A short description of test [3]: binders of probe aFGF2 on microarray, primary screen, stem cell growth factor project, biochemical, small-molecule microarray, fluorescence 635/667 (AID 1067).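 Also: measures binding of biotinylated aFGF2 protein to printed compounds on slides; z-score merges feature fluorescence and signal-to-noise across triplicate slides.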 The following applies: higher = more signal.
The nature of test [4]: binders of probe aFGF10 on microarray, primary screen, stem cell growth factor project, biochemical, small-molecule microarray, fluorescence 635/667 (AID 1071).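 Also: score merges 667 nm spot intensity and signal to noise from triplicate slides.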 To be noted: higher = more signal.
The target of test [5] is Neurogenic locus notch homolog protein 2 (Homo sapiens) (UniProt Q04721). In words: Notch2 binders on small-molecule microarrays, primary screen, biochemical, small-molecule microarray, 635 nm fluorescence, stem cell growth factors (AID 1073). The following applies: Notch2 binding, higher = more signal.
The target of test [6] is Pro-neuregulin-1, membrane-bound isoform (Homo sapiens) (UniProt Q02297). The experiment in a line: NRG1 binders on small-molecule microarrays, primary screen, psychiatric disease protein project, biochemical, small-molecule microarray, fluorescence 635/667 (AID 1075).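 Also: score combines 667 nm spot fluorescence with signal to noise.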 The following applies: NRG1 binding, 635 nm fluorescence, higher = more signal.
In test [7] the test system is Neuregulin-1 EGF-like domain. In words: binders of neuregulin-1 EGF-like domain, primary screen, biochemical, small-molecule microarray, 635 nm fluorescence (AID 1081).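 Also: binding of the protein to compounds printed on small-molecule microarray slides.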 To be noted: small-molecule microarray binding, higher = more signal.
A short description of test [8]: FRG1 promoter luciferase signal modulators, primary screen, FRG1 inhibition for FSHD, cell-based, C2C12 myotubes, firefly/Renilla luciferase, luminescence (AID 1084). To be noted: higher = more signal, called active from +8 up or from −8 down.
Test [9] can be described thus: binders of probe aFST on microarray, primary screen, stem cell growth factor project, biochemical, small-molecule microarray, fluorescence 635/667 (AID 1086).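 Also: score merges 667 nm fluorescence with signal-to-noise of each printed compound spot.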 The following applies: higher = more signal.
A short description of test [10]: binders of probe aHhip on microarray, primary screen, stem cell growth factor project, biochemical, small-molecule microarray, fluorescence 635/667 (AID 1087).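 Also: score merges spot fluorescence at 667nm with spot signal to noise ratio.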 To be noted: higher = more signal.

Activity calls are given as the source filed them.

Sequence of Neurogenic locus notch homolog protein 2 (Homo sapiens) (Q04721 whole entry, looked up, canonical isoform): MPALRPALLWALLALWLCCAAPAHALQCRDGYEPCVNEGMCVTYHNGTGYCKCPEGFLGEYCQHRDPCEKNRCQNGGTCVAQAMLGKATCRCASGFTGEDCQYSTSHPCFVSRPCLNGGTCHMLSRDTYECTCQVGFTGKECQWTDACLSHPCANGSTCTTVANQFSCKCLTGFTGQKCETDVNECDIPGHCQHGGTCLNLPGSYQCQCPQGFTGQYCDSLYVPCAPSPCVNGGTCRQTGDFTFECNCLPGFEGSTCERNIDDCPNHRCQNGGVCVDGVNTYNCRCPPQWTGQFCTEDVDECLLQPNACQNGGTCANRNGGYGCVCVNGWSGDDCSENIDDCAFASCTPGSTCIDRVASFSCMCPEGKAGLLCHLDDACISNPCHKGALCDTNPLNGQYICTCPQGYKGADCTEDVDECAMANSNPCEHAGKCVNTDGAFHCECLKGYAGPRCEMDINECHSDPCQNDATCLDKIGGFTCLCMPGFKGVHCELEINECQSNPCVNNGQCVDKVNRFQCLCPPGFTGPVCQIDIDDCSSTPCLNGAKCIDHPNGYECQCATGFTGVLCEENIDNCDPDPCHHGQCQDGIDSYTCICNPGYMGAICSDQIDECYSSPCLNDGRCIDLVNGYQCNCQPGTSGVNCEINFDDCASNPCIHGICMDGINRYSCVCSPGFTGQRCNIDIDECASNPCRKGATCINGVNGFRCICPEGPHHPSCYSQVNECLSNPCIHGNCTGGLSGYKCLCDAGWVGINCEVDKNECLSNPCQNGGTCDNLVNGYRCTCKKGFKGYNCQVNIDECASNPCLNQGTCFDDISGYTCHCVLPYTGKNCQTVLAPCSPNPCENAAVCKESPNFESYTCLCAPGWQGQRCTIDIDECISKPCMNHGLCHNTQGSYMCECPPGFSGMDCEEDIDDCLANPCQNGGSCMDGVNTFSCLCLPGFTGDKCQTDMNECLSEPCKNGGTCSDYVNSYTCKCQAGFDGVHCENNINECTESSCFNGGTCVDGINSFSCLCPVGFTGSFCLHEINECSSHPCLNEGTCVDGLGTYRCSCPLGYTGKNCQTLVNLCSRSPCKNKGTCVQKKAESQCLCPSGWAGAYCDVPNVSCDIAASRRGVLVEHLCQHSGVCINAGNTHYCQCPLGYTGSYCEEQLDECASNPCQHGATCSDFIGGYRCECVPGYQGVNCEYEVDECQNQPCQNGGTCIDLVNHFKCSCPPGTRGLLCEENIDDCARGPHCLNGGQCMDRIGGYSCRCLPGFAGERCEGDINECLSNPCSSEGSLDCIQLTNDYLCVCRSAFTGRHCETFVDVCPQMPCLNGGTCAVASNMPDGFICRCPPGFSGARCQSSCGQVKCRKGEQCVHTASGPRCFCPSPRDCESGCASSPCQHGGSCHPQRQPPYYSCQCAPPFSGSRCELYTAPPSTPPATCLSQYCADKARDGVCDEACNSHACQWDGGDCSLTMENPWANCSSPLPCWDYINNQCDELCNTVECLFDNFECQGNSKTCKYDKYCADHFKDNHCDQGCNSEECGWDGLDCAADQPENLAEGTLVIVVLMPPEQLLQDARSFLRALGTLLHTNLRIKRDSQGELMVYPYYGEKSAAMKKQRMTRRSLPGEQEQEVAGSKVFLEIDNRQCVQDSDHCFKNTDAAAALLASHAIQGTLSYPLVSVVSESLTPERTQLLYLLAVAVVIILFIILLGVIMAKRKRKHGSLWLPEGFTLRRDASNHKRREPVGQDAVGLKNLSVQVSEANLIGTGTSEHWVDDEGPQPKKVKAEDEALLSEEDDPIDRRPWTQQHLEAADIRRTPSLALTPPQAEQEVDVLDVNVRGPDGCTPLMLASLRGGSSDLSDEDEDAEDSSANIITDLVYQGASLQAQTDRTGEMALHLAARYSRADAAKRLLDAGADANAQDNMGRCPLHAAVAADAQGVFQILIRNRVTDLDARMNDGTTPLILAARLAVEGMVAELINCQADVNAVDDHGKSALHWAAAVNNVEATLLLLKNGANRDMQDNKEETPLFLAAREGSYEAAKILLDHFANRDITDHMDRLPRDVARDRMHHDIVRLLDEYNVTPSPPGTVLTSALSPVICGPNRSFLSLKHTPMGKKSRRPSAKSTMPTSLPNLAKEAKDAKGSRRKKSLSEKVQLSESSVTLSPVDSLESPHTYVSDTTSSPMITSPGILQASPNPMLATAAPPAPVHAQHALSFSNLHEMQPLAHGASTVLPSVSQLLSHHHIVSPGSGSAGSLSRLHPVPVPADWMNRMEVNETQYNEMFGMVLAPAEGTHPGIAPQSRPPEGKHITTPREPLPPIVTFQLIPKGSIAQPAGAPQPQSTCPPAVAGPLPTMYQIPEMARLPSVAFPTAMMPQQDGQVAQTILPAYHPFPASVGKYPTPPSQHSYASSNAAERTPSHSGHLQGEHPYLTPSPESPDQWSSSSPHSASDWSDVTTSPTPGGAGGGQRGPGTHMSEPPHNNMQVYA
Sequence of Pro-neuregulin-1, membrane-bound isoform (Homo sapiens) (Q02297 whole entry, looked up, the tested form may be a part, canonical isoform): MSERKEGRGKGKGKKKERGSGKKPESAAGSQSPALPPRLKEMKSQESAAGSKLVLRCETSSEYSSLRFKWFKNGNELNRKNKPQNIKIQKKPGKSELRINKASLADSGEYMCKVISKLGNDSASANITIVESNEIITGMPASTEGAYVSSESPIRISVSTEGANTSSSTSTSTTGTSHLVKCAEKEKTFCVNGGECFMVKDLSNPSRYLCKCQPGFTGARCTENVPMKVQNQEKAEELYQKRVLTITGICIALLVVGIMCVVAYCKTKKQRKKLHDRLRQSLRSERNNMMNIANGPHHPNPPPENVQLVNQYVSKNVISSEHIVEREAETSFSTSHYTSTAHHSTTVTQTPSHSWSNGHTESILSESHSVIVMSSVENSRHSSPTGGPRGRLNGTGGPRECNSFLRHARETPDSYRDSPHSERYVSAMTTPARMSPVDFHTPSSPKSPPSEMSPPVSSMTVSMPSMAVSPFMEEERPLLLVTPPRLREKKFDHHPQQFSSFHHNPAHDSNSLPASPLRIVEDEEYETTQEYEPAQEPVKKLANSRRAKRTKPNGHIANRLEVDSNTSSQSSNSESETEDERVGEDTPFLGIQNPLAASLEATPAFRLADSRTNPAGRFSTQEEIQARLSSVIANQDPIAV

Regarding `COc1ccc([Si](C)(C)[C@@H]2[C@@H](CC(=O)N(CCO)Cc3ccccc3)O[C@]3(C(=O)N(Cc4ccc(N5CCC5=O)cc4)c4ccccc43)[C@H]2C)cc1`, the composite z-score is -0.0664 in test [1]; 0.461 in test [2]; -0.0226 in [3]; 0.0667 in [4]; 0.0102 in [5]; 0.695 in test [6]. The composite z-score in test [7] is 0.677; in test [9] it was 2.26; in test [10], -0.0267. The z-score in test [8] is -0.192 (inactive).

For the compound `COC(=O)[C@H](Cc1ccc(O)cc1)N1CC2=CCCC=C[C@@H]2[C@H]1[C@H](O)Cc1ccccc1`, the composite z-score in [1] was -0.565; in [2], -0.214; in test [3], -0.124; in test [4] it was 0.288; in [5] it was 0.35; in [6] it was 0.166. In addition, the composite z-score was 0.324 in [7], 0.166 in [9] and -0.132 in [10]. In addition, the z-score in [8] is -0.106 (inactive).

`COCCn1c(C(=O)N2CCCC2)cc2c1C[C@H]1CN(C(=O)c3ccccc3)[C@@](Cc3ccccc3)(C(=O)OC)[C@@H]21`: the composite z-score in [1] was found to be 0.288; in test [2], 1.16; in test [3], 0.576; in test [4], 0.888; in test [5] it was 1.11; in [6] it was 2.16. The composite z-score in test [7] was 1.42; in [9] it was 1.11; in test [10], 0.688. The z-score in test [8] is 2.7 (inactive).

Regarding `Cc1ccc(S[C@]2(C(=O)NCCN3CCOCC3)CC(=O)N(C3CCCCC3)[C@@H]2c2ccc(CO)cc2I)cc1`, the composite z-score is -1.01 in test [1]; 0.866 in test [2]; -0.0687 in [3]; 0.841 in test [4]; 0.955 in test [5]; 1.61 in test [6]. For the same compound, the composite z-score in [7] was 1.22; in test [9], 0.259; in test [10], -0.279. Also, in test [8], the z-score is -2.05 (inactive).

For the compound `COc1cc(OC)c(C(O)C2C=CC3C(=O)N(c4ccccc4)C(=O)C3N2Nc2ccccc2F)cc1Br` (stereo not given), the composite z-score in test [1] was found to be 0.0776; in test [2] it was 0.948; in [3], 0.0619; in test [4], 0.61; in test [5] it was 1.44; in test [6] it was 1.74. Besides, the composite z-score in test [7] is 1.25; in test [9] it was 1.53; in [10], -0.0088. Also, the z-score in test [8] is 0.0172 (inactive).

Turning to `C=C(/C(=C/C[C@H](OC(=O)c1ccncc1)c1ccccc1OCCO)c1cc(C(=O)OC)ccc1OC)C(C)C`, the composite z-score is -0.0165 in test [1]; 0.229 in test [2]; -0.01 in test [3]; 0.605 in [4]; 0.267 in [5]; 1.1 in [6]. Moreover, the composite z-score in test [7] is 1.28; in test [9], 0.265; in test [10] it was -0.249. In [8], the z-score is -1 (inactive).

`CN(C)CCCC[C@@H]1NC(=O)[C@@H]2C[C@H](C(=O)NCc3ccc(F)cc3)[C@H](c3ccc(O)cc3)N2C1=O`: the composite z-score is 0.274 in test [1]; 0.295 in test [2]; -0.103 in [3]; 0.203 in test [4]; -0.446 in test [5]; 0.625 in [6]. In addition, the figures for the composite z-score in test [7], in test [9] and in [10] were 1.49, -0.512 and -0.191, respectively. Further, the z-score in [8] was 0.254 (inactive).

As for `COc1ccc(NN2C(C(O)c3ccc(OC)cc3)C=CC3C(=O)N(C4CCCCC4)C(=O)C32)cc1` (stereo not given), the composite z-score in [1] is -0.147; in test [2], 0.191; in test [3], -0.0131; in test [4], 0.467; in [5] it was 1.18; in [6], 1.29. Further, the composite z-score in [7] was 0.978; in [9] it was 0.775; in [10], -0.16. Also, in [8], the z-score was 1.55 (inactive).

These data come from PubChem BioAssay.
